Data: PubChem BioAssay (NCI)
The panel holds about 79,000 compounds, 15% with a hit somewhere; the sample as a whole holds those more often. A number with no mark means an inactive call. The source made the active and inactive calls. No stated cut-off is given here; in the data, active means growth inhibition above about 70%; inactive means the rest.

Tests used:
[1] = NCI Yeast Anticancer Drug Screen. Data for the rad50 strain (AID 155);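 further: 0% = growth of vehicle-only cultures of the same strain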; conditions: S. cerevisiae rad50 strain growth inhibition; at 50.0 µM; stronger effect = higher value
How it was run: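 Cells are treated with compound, grown, and their growth is then scored against vehicle-only cultures of the same repair-deficient yeast strain.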

[2] = NCI Yeast Anticancer Drug Screen. Data for the mec2-1 strain (AID 157); conditions: S. cerevisiae mec2-1 strain, at 50.0 µM, stronger effect = higher value
How it was run: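 Readout is yeast growth inhibition, normalised to vehicle-treated controls, in the mec2-1 strain exposed to compound.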

[3] = NCI Yeast Anticancer Drug Screen. Data for the sgs1 mgt1 strain (AID 161);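 further: 0% = growth of cultures given vehicle only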; conditions: S. cerevisiae sgs1 mgt1 strain, at 50.0 µM, stronger effect = higher value
How it was run: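 Yeast cells carrying a defined DNA-repair defect were exposed to test compounds. Growth inhibition was measured relative to vehicle-treated controls.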

[4] = NCI Yeast Anticancer Drug Screen. Data for the cln2 rad14 strain (AID 165);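 further: 0% = growth equal to vehicle treated cultures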; conditions: S. cerevisiae cln2 rad14 strain, at 50.0 µM, stronger effect = higher value
How it was run: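 Relative to vehicle controls, growth inhibition of compound-treated cln2 rad14 yeast was recorded.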

[5] = NCI Yeast Anticancer Drug Screen. Data for the bub3 strain (AID 167); conditions: S. cerevisiae bub3 mutant strain, at 50.0 µM, stronger effect = higher value
How it was run: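 Part of a panel of yeast mutants defective in DNA damage repair or cell cycle regulation. Each strain is grown with compound, and inhibition is calculated relative to solvent-treated cultures.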

[6] = NCI Yeast Anticancer Drug Screen. Data for the mlh1 rad18 strain (AID 175); conditions: S. cerevisiae mlh1 rad18 strain growth inhibition; at 50.0 µM; stronger effect = higher value
How it was run: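 Test agents were incubated with a yeast strain of defined genotype (DNA damage repair defect). Inhibition of growth was derived by comparison with vehicle-exposed cultures.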

Row | Structure (SMILES) | growth inhibition [1] | growth inhibition [2] | growth inhibition [3] | growth inhibition [4] | growth inhibition [5] | growth inhibition [6]
1 | CCN(CC)CC(C(=O)Nc1c(C)cccc1C)/C(C)=N\NC(=O)C[N+](C)(C)C (configuration not stated) | 19.4% | 4.85% | -26.6% | -21.8% | -0.7% | -1.9%
2 | COc1ccc2c(c1)C(O)C(NCc1ccccc1)C2 (configuration not stated) | -13.6% | -7.75% | -0.45% | -9.9% | 8.5% | -8.55%
3 | Cc1ccc(S(=O)(=O)NC(Cc2ccc(O)cc2)C(=O)O)cc1 (configuration not stated) | 1.5% | -8.4% | 5.25% | -57.2% | 12.6% | 35.5%
4 | COc1ccc(C)cc1N=NC1C(=O)N(C(=O)CC(=O)Nc2ccccc2OC)N=C1c1ccccc1 (configuration not stated) | 12.8% | -1.5% | -7.4% | 6.55% | 2.35% | 15.3%
5 | COc1ccc(OC(=O)Nc2cccc(C(C)=O)c2)cc1 | 8.35% | 42.3% | 9.9% | 1.8% | 22.1% | 3.15%
6 | O=C1OCc2c[n+]([O-])ccc21 | -17.4% | -9.2% | -6.85% | -30.2% | 0.65% | 4.35%
7 | Cc1cccc(C)c1C1=NCCN1 | 3.55% | -8.95% | -8.95% | -39.2% | -16.8% | 1.65%
8 | COC(=O)[C@]1(C)CCC[C@]2(C)c3cc(Br)c(C(C)C)cc3CC[C@H]12 | -18.6% | -9.25% | -6.3% | -44.5% | -4.55% | -1.8%
9 | CCOC(=O)COc1cc2c(cc1C(C)c1cc(OC)c(OC)c(OC)c1)OCO2 (configuration not stated) | 34.6% | 2.2% | 10.3% | 18.1% | 34% | 10.9%
10 | CSc1nc(Cl)nc2c1nc(SC)n2-c1ccccc1 | -8.4% | 7.95% | -0.45% | -8.95% | 16.5% | -15%
11 | Nc1nc(CCl)nc(N2CCOCC2)n1 | 6.3% | 1.65% | 7.7% | 20.4% | 19.4% | -20.2%
12 | CCCCSCC(O)c1ccccc1 (configuration not stated) | -8.85% | -19.1% | -24.5% | -44.1% | 9% | -2.2%
13 | COc1ccccc1C(=O)c1ccccc1 | -27.4% | -7.3% | -3.4% | -14.9% | -20.1% | -11.2%
14 | COCn1cnc2c(ccn2C2OC(CO)C(O)C2O)c1=O (configuration not stated) | -25.4% | 0% | -8.9% | -2.1% | 4% | 4.55%
15 | O=C1OC(CC(=O)c2ccc(Cl)c(Cl)c2)C(Cl)=C1Cl (configuration not stated) | 43.1% | 12.3% | 33.1% | 29.9% | 30% | 52.7%
16 | CC1=C(c2cc(C(=O)Nc3cccc(Cl)c3)nc(NC#N)n2)Sc2ccccc2N1 | 25.6% | 0.9% | -0.7% | 16.4% | 4.75% | 33.5%
17 | CC1=C(C(=O)CC(=O)C(=O)Nc2cccc(C)c2C)Sc2ccccc2N1 | -24.6% | -43.1% | -12.8% | -1.9% | -13.8% | -12.5%
18 | CC[N+](C)(CC)CCN1C(=O)CC[C@@]2(C)C1=CC[C@@H]1[C@@H]2CC[C@@]2(C)[C@H]1CC[C@]2(C)O | 6.65% | 8.8% | 6.45% | 29.5% | 9.7% | 12.1%
19 | Cn1cc(/C=C\C(=O)O)c2ccccc21 | -10.7% | -0.6% | 6.7% | -35.2% | -26.9% | 6.4%

Row | Structure (SMILES) | growth inhibition [1] | growth inhibition [2] | growth inhibition [3] | growth inhibition [4] | growth inhibition [5] | growth inhibition [6]
20 | O=C1COc2cccnc2N1 | 12.7% | -2.05% | 19.5% | 2.2% | 14.7% | 14.7%
21 | CCOC1(OCC)CCC2(CC1)c1ccccc1-c1ccccc12 | 9.5% | 15.8% | 2.95% | 1.15% | -7.45% | 14.8%
22 | Cc1ccc(C(=O)Nc2ccc(S(=O)(=O)O)c3cc(S(=O)(=O)O)cc(S(=O)(=O)O)c23)cc1N | -28.1% | -7.05% | -54.5% | 1.7% | -13.2% | -28.2%
23 | CN(C)CCCC1(O)c2ccccc2Sc2cc(Cl)ccc21 (configuration not stated) | 12.9% | 12.9% | 17.9% | 18.6% | 12.7% | 25.9%
24 | CC1SC2=NC3=C(c4ccccc4C3=O)C(c3ccc(Br)cc3)N2C1=O (configuration not stated) | -37.5% | -15.9% | -36.3% | -15.8% | -37% | -32.8%
25 | Cc1ncc([N+](=O)[O-])n1CCNCCCn1ccnc1[N+](=O)[O-] | -9.9% | -7.25% | -17.4% | -9.3% | -9.7% | -44%
26 | OCC(O)C1OC(n2cnc3c(=S)nc[nH]c32)C(O)C1O (configuration not stated) | 2.85% | -6.75% | -3.8% | -42.8% | -6.5% | -10.6%
27 | O=C(c1ccc(F)cc1)c1c[nH]c(=O)[nH]c1=O | -0.45% | -18.1% | -7.85% | -6.85% | 2.6% | -33.2%
28 | CCO/N=C(/CNC(=O)Oc1ccccc1)c1ccccc1 | 3.15% | 0.75% | -4.05% | 28% | 37.4% | 9.45%
29 | CN(C)CCNC(=O)c1nc([N+](=O)[O-])cn1C | 31.9% | 3.55% | -2.25% | 7.35% | 20.4% | -69.2%
30 | CCCCCCC(O)C/C=C\CCCCCCCC(=O)O (configuration not stated) | -14% | -3.7% | -30.9% | 62.9% | -9.2% | -15.9%
31 | O=[N+]([O-])c1ccc(C2=Nc3ccccc3S(=O)C(c3ccccc3)C2)cc1 (configuration not stated) | 5.3% | -27.3% | 19.9% | 3.45% | 10.7% | 20.6%
32 | Cc1c2ccccc2nc(CS(=O)c2ccccc2)[n+]1[O-] (configuration not stated) | -8.8% | 21.9% | 20.1% | -36.4% | 16.8% | 20.2%
33 | N=c1nc2ccc3ccccc3c2nn1-c1ccc([N+](=O)[O-])cc1 | 88% (active) | 16.4% | 13.8% | -5.4% | 18.6% | 27.2%
34 | CCN(CC)CCN(C)CCN(CC)CC | 14.1% | 1.7% | 18.6% | 9.8% | 38.7% | 17.6%
35 | O=c1oc2ccccc2c(O)c1C(c1ccc2c(c1)OCO2)N1CCOCC1 (configuration not stated) | 23.2% | 25.2% | 8.5% | 25.7% | 1.8% | 19.1%
36 | Cc1ccc(S(=O)(=O)c2c(N)c3nccn3c3nc4ccccc4nc23)cc1 | -52.2% | -68.2% | -77.5% | -38.8% | -62.1% | -88.8%
37 | O=C(OC1CC2CCC1C2)c1cc([N+](=O)[O-])cc([N+](=O)[O-])c1 (configuration not stated) | 8.55% | -1.4% | -9% | -20.4% | -3.7% | -3%
